Records with an inconclusive call do not appear. Where a call stands in place of a potency, no number is given. The source made the active and inactive calls. Calls come from the whole dose curve; as a rule, active = well fitted curve in the direction sought with a large enough effect; inconclusive = small, poorly fitted or top-dose-only effect, or another doubt; inactive = no such curve, though single readings can be large; an effect the other way counts as inactive or inconclusive.
Test: qHTS assay for measurement of the activity of small molecule inhibitors on Zika virus induced Caspase-3 activity in human iPSC derived neural progenitor cells (hNPCs) (AID 1224857); note: nearly all actives have a fitted effect of over 65% in size; note: potency is the fitted concentration of half-maximal effect
Conditions: hNPCs ZIKV-induced caspase-3/7, Caspase-Glo luminescence, 6 h; series mostly up to 45.7 µM
In short: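 Pretreat hNPCs with compound 1 h; infect ZIKV 2 FFU/cell; 6 h 37 C, 5% CO2; Caspase-Glo 3/7, 30 min RT; luminescence; normalize to no-virus and virus-only wells.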

Structure (SMILES)	Potency
CN1[C@H]2CC(O)C[C@H]1[C@H]1O[C@H]12 (stereo not given in full)	inactive
Cn1cnc(CCN)c1	inactive
CC(=O)[O][Hg][c]1ccccc1	inactive
CC1(C)CC/C(=C/c2ccc(Cl)cc2)C1(O)Cn1cncn1 (stereo not given)	inactive
C[C@@H](N)Cc1cnc[nH]1	inactive
CC(C)Oc1cccc(NC(=O)c2ccccc2C(F)(F)F)c1	inactive
COc1ccc(C(=O)c2c(C)n(CCN3CCOCC3)c3cc(I)ccc23)cc1	inactive
O=S(=O)(c1ccc(Cl)cc1)c1ccc(Cl)cc1	inactive
Fc1cc(Br)ccc1CBr	inactive
C[N+]1(C)C2CCC1CC(OC(=O)C(CO)c1ccccc1)C2 (stereo not given)	inactive
CCC(=O)O[C@@H]1C=C2CCC3C(CCC4(C)C3CC[C@@H]4OC(=O)CC)C2CC1 (stereo not given in full)	inactive
Nc1ccc([N+](=O)[O-])cc1	inactive
NC(CP(=O)(O)O)C(=O)O (stereo not given)	inactive
C#CCOC(=O)C1=CCCN(C)C1	inactive
Nc1ccc(N=Nc2ccccc2)cc1	28.2 µM (active)
CS(=N)(=O)CC[C@H](N)C(=O)O (stereo not given in full)	inactive
C=CCC1=C(C)C(OC(=O)C2C(C=C(C)C)C2(C)C)CC1=O (stereo not given)	inactive
CCCCC(CC)COC(=O)c1ccccc1C(=O)OCC(CC)CCCC (stereo not given)	inactive
Nc1ccc(Cl)cc1N	inactive
CCOP(=O)(NC(C)C)Oc1ccc(SC)c(C)c1 (stereo not given)	inactive
Cc1nccc2c1[nH]c1ccccc12	inactive
COc1ccc(C(c2ccc(OC)cc2)C(Cl)(Cl)Cl)cc1	inactive
O=C1CCC[C@@H]2[C@H]3CCCN4CCC[C@@H](CN12)[C@@H]34	inactive
CCCN(CCC)C1CCc2ccc(O)cc2C1 (stereo not given)	inactive
Clc1cnc(Oc2ccc(Oc3ncc(Cl)cc3Cl)cc2)c(Cl)c1	inactive
CC1=C(C(=O)O)N2C(=O)[C@@H](N)[C@H]2SC1	inactive
C=CCN1CC[C@]23CCCCC2[C@H]1Cc1ccc(O)cc13 (stereo not given in full)	inactive
CC(O)CN1CCN(CC(=O)[O-])CCN(CC(=O)[O-])CCN(CC(=O)[O-])CC1.[Gd+3] (stereo not given)	inactive
C[N+](C)(C)CC(=O)O	inactive
O=C(Nc1ccccc1-c1ccc(Cl)cc1)c1cccnc1Cl	inactive

Test: qHTS assay for measurement of the activity of small molecule inhibitors on Zika virus induced Caspase-3 activity in human astrocytoma cells (AID 1224859)
Conditions: SNB-19 ZIKV-induced caspase-3/7, luminescence, 6 h; series mostly up to 45.7 µM
In short: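 Human SNB-19 astrocytoma cells in RPMI 1640 with 10% FBS receive compound one hour ahead of Zika virus at 2 FFU/cell. After 6 h infection, caspase-3/7 activity is detected by Caspase-Glo luminescence.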

Structure (SMILES)	Potency
Cn1cnc(CCN)c1	inactive
CC1(C)CC/C(=C/c2ccc(Cl)cc2)C1(O)Cn1cncn1 (stereo not given)	inactive
C[C@@H](N)Cc1cnc[nH]1	inactive
CC(C)Oc1cccc(NC(=O)c2ccccc2C(F)(F)F)c1	inactive
COc1ccc(C(=O)c2c(C)n(CCN3CCOCC3)c3cc(I)ccc23)cc1	inactive
O=S(=O)(c1ccc(Cl)cc1)c1ccc(Cl)cc1	inactive
Fc1cc(Br)ccc1CBr	inactive
C[N+]1(C)C2CCC1CC(OC(=O)C(CO)c1ccccc1)C2 (stereo not given)	inactive
CCC(=O)O[C@@H]1C=C2CCC3C(CCC4(C)C3CC[C@@H]4OC(=O)CC)C2CC1 (stereo not given in full)	inactive
Nc1ccc([N+](=O)[O-])cc1	inactive
S=C(SSC(=S)N1CCCCC1)N1CCCCC1	inactive
NC(CP(=O)(O)O)C(=O)O (stereo not given)	inactive
C#CCOC(=O)C1=CCCN(C)C1	inactive
CS(=N)(=O)CC[C@H](N)C(=O)O (stereo not given in full)	inactive
C=CCC1=C(C)C(OC(=O)C2C(C=C(C)C)C2(C)C)CC1=O (stereo not given)	inactive
Nc1ccc(Cl)cc1N	inactive
CCOP(=O)(NC(C)C)Oc1ccc(SC)c(C)c1 (stereo not given)	inactive
COc1nn(CSP(=S)(OC)OC)c(=O)s1	inactive
O=[N+]([O-])c1c2ccccc2cc2ccccc12	inactive
O=S(=O)(CC1CS1)c1ccc(Oc2ccccc2)cc1 (stereo not given)	inactive
Cc1nccc2c1[nH]c1ccccc12	inactive
COc1ccc(C(c2ccc(OC)cc2)C(Cl)(Cl)Cl)cc1	inactive
CCCN(CCC)C1CCc2ccc(O)cc2C1 (stereo not given)	inactive
Clc1cnc(Oc2ccc(Oc3ncc(Cl)cc3Cl)cc2)c(Cl)c1	inactive
CCCCCCCCCC(CC)c1ccc(S(=O)(=O)O)cc1 (stereo not given)	inactive
CC1=C(C(=O)O)N2C(=O)[C@@H](N)[C@H]2SC1	inactive
C=CCN1CC[C@]23CCCCC2[C@H]1Cc1ccc(O)cc13 (stereo not given in full)	inactive
O=C(O)CCCOc1ccc(Cl)cc1Cl	inactive

Test: qHTS Screen of the MIPE 4.0 Collection Against Ewings Sarcoma (EW8) (AID 1259255); note: nearly all actives have a fitted effect of over 35% in size; note: potency is the fitted concentration of half-maximal effect
Conditions: EW8 Ewing sarcoma viability, CellTiter-Glo, 48 h; series mostly up to 45.8 µM
In short: (§1)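 Cells plated in serum-containing RPMI (5% FBS) and treated with compound dilutions for 48 h. Readout luminescent viability; normalization relied on vehicle (no inhibition) and media-only columns (full inhibition).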

Structure (SMILES)	Potency
CN1[C@H]2CC(O)C[C@H]1[C@H]1O[C@H]12 (stereo not given in full)	23.5 µM (active)
O=S(=O)(CC1CS1)c1ccc(Oc2ccccc2)cc1 (stereo not given)	20.9 µM (active)
O=C1CCC[C@@H]2[C@H]3CCCN4CCC[C@@H](CN12)[C@@H]34	inactive

Test: qHTS Screen of the MIPE 4.0 Collection Against Ewings Sarcoma (TC32) (AID 1259256); note: nearly all actives have a fitted effect of over 45% in size; note: potency is the fitted concentration of half-maximal effect
Conditions: TC32 Ewing sarcoma viability, CellTiter-Glo, 48 h; series mostly up to 45.8 µM
In short: as §1

Structure (SMILES)	Potency
CN1[C@H]2CC(O)C[C@H]1[C@H]1O[C@H]12 (stereo not given in full)	23.5 µM (active)
O=S(=O)(CC1CS1)c1ccc(Oc2ccccc2)cc1 (stereo not given)	16.6 µM (active)
O=C1CCC[C@@H]2[C@H]3CCCN4CCC[C@@H](CN12)[C@@H]34	inactive

Test: qHTS assay to identify small molecule inhibitors of chordoma cells - UCH-1 (AID 1259355); note: nearly all actives have a fitted effect of over 55% in size; note: potency is the fitted concentration of half-maximal effect
Conditions: UCH-1 chordoma viability, CellTiter-Glo, 48 h, combination; series mostly up to 46.1 µM
In short: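 800 cells/well, overnight attach; compounds pinned at 15 concs, then auranofin/camptothecin/doxorubicin/rubitecan/topotecan combo added; 48hr 37 C, 5% CO2; CellTiter-Glo, 30min RT, luminescence.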

Structure (SMILES)	Potency
CC(=O)[O][Hg][c]1ccccc1	7.08 µM (active)
CCCCCCCCCC(CC)c1ccc(S(=O)(=O)O)cc1 (stereo not given)	inactive
C[N+](C)(C)CC(=O)O	inactive

Test: qHTS assay to identify small molecule inhibitors of chordoma cells - UCH-2 (AID 1259356); note: potency is the fitted concentration of half-maximal effect
Conditions: UCH-2 chordoma viability, CellTiter-Glo ATP luminescence, 48 h; series mostly up to 46.1 µM

Structure (SMILES)	Potency
CC(=O)[O][Hg][c]1ccccc1	2.59 µM (active)
CCCCCCCCCC(CC)c1ccc(S(=O)(=O)O)cc1 (stereo not given)	inactive
C[N+](C)(C)CC(=O)O	inactive
